Experimental data reported in the supplement of paper PMC13380429.

Test system: Vero E6 infected with SARS-CoV-2
Test: morphology score (similarity to uninfected cells); higher = more like uninfected cells
Settings: 24 h

Question: Which morphology score does the source give for `O=C1c2c(O)ccc(O)c2C(=O)c2c(NCCNCCO)ccc(NCCNCCO)c21` [mitoxantrone] (0.833333 µM) here?
Answer: Its morphology score is -0.00869.

Question: How did the morphology score turn out when `CN1CCN(CCCN2c3ccccc3Sc3ccc(S(=O)(=O)N(C)C)cc32)CC1` [thioproperazine] (10 µM) was run?
Answer: Its morphology score is 0.251.

Question: Which morphology score does the source give for `O=C(COc1ccc(Cl)cc1)N1CCN(Cc2ccc3c(c2)OCO3)CC1` [fipexide] (10 µM) here?
Answer: The morphology score was -0.165.

Question: `O=C(O)[C@]1(Cc2cccc(Nc3nccs3)n2)CC[C@@H](Oc2cccc(Cl)c2F)CC1` (0.833333 µM) was tested. Which morphology score did it give?
Answer: Its morphology score is 0.175.

Question: `C[C@@H](N)[C@H]1CC[C@H](C(=O)Nc2ccncc2)CC1` (10 µM) was tested. Which morphology score did it give?
Answer: Its morphology score is 0.243.

Question: Which morphology score does the source give for `NC(=O)OCC(O)COc1ccc(Cl)cc1` (stereo not given) [chlorphensin-carbamate] (10 µM) here?
Answer: Its morphology score is -0.0129.

Question: For `CCC(=O)O[C@@H]1CC(=O)O[C@H](C)C/C=C/C=C/[C@H](O)[C@H](C)C[C@H](CC=O)[C@H](O[C@@H]2O[C@H](C)[C@@H](O[C@H]3C[C@@](C)(O)[C@@H](OC(=O)CC)[C@H](C)O3)[C@H](N(C)C)[C@H]2O)[C@H]1OC` [midecamycin] (10 µM), which morphology score is on record?
Answer: Its morphology score is 0.2.

Question: Which morphology score does the source give for `CCCCCCCCCCCCCCCCCCCCCCCCCCCCO` [1-octacosanol] (10 µM) here?
Answer: The morphology score was 0.118.

Question: With `CS(=O)(=O)Nc1ccc(-c2coc3cc(OCc4cccc(C(=O)O)c4)ccc3c2=O)cc1` (10 µM) as the compound, how does the morphology score read?
Answer: Its morphology score is 0.0543.

Question: For `O=C(NOCCO)c1ccc2cncn2c1Nc1ccc(I)cc1F` (0.833333 µM), which morphology score is on record?
Answer: Its morphology score is -0.298.

Question: `O=C(O[C@@H]1Cc2c(O)cc(O)cc2O[C@@H]1c1ccc(O)c(O)c1)c1cc(O)c(O)c(O)c1` [epicatechin-gallate-(-)] (10 µM) was tested. Which morphology score did it give?
Answer: The morphology score was 0.106.

Question: For `CC[N+](C)(CC)CCOC(=O)C(O)(c1ccccc1)C1CCCCC1` (stereo not given) [oxyphenonium] (10 µM), which morphology score is on record?
Answer: Its morphology score is 0.00163.

Question: Which morphology score does the source give for `CCc1cc2c(cc1N1CCC(N3CCOCC3)CC1)C(C)(C)c1[nH]c3cc(C#N)ccc3c1C2=O` [alectinib] (10 µM) here?
Answer: The morphology score was 0.135.

Question: `CN(C)C(=O)c1cc2cnc(Nc3ccc(N4CCNCC4)cn3)nc2n1C1CCCC1` [ribociclib] (10 µM) was tested. Which morphology score did it give?
Answer: The morphology score was 0.244.

Question: For `Nc1ncn([C@@H]2O[C@H](CO)[C@@H](O)[C@H]2O)c(=O)n1` [azacitidine] (0.833333 µM), which morphology score is on record?
Answer: The morphology score was -0.0243.

Question: How did the morphology score turn out when `NS(=O)(=O)c1cc(C2(O)NC(=O)c3ccccc32)ccc1Cl` (stereo not given) [chlorthalidone] (10 µM) was run?
Answer: The morphology score was 0.13.

Question: For `COc1cc(OC2CCN(C)CC2)ccc1Nc1ncc2c(n1)n(C1CCCC1)c(=O)n2C` (0.833333 µM), which morphology score is on record?
Answer: Its morphology score is 0.126.

Question: `CN(C)CCOC(c1ccccc1)c1ccccc1.Cn1c(=O)c2[nH]c(Cl)nc2n(C)c1=O` [dimenhydrinate] (10 µM) was tested. Which morphology score did it give?
Answer: The morphology score was -0.0688.

Question: With `CC1=C(/C=C/C(C)=C/C=C/C(C)=C/C(=O)Nc2ccc(O)cc2)C(C)(C)CCC1` [fenretinide] (10 µM) as the compound, how does the morphology score read?
Answer: The morphology score was -0.442.

Question: With `C#Cc1cccc(Nc2ncnc3cc4c(cc23)OCCOCCOCCO4)c1` [icotinib] (0.833333 µM) as the compound, how does the morphology score read?
Answer: The morphology score was -0.00998.

Question: `N#CC[C@@H](C1CCCC1)n1cc(-c2ncnc3[nH]ccc23)cn1` [ruxolitinib-(S)] (10 µM) was tested. Which morphology score did it give?
Answer: Its morphology score is 0.62.

Question: `CCN(CC)CC1CCCCN1CC(=O)N1c2ccccc2C(=O)Nc2cccnc21` (stereo not given) [otenzepad] (10 µM) was tested. Which morphology score did it give?
Answer: Its morphology score is 0.171.

Question: With `O=C1CC2(CCCC2)CC(=O)N1CCNC[C@H]1COc2ccccc2O1` (10 µM) as the compound, how does the morphology score read?
Answer: Its morphology score is -0.0647.

Question: For `O=C(Nc1c[nH]nc1-c1nc2ccc(CN3CCOCC3)cc2[nH]1)NC1CC1` (0.833333 µM), which morphology score is on record?
Answer: Its morphology score is 0.0293.

Question: For `CC(=O)N1CCC(C(=O)N(CCCN2CCC(Cc3ccc(C(N)=O)cc3)CC2)c2ccc(C)c(Cl)c2)CC1` (10 µM), which morphology score is on record?
Answer: Its morphology score is 0.0284.

Question: With `CCCC(=O)O[C@]1(C(=O)CCl)[C@@H](C)C[C@H]2[C@@H]3CCC4=CC(=O)C=C[C@]4(C)[C@@]3(F)C(=O)C[C@@]21C` [clobetasone-butyrate] (10 µM) as the compound, how does the morphology score read?
Answer: The morphology score was 0.344.

Question: How did the morphology score turn out when `CC(NC(C)(C)C)C(=O)c1cccc(Cl)c1` (stereo not given) [bupropion] (10 µM) was run?
Answer: Its morphology score is 0.00981.

Question: How did the morphology score turn out when `O=c1n(CC2CO2)c(=O)n(CC2CO2)c(=O)n1CC1CO1` (stereo not given) [teroxirone] (10 µM) was run?
Answer: Its morphology score is -0.0418.

Question: Which morphology score does the source give for `CN(C(=O)Cc1ccccc1)[C@H](CN1CCCC1)c1ccccc1` (10 µM) here?
Answer: Its morphology score is 0.0751.

Question: `CO/N=C(\C(=O)N[C@@H]1C(=O)N2C(C(=O)OCOC(=O)C(C)(C)C)=C(C)CS[C@H]12)c1csc(N)n1` [cefetamet-pivoxil] (10 µM) was tested. Which morphology score did it give?
Answer: The morphology score was 0.225.

Question: `NC[C@H]1O[C@H](O[C@H]2[C@H](O)[C@@H](O[C@H]3O[C@H](CO)[C@@H](O)[C@H](N)[C@H]3O)[C@H](N)C[C@@H]2N)[C@H](N)[C@@H](O)[C@@H]1O` [bekanamycin] (10 µM) was tested. Which morphology score did it give?
Answer: The morphology score was 0.0989.

Question: Which morphology score does the source give for `COc1cc(F)c(C(C)C)cc1-c1ccc(C(F)(F)F)cc1CN1C(=O)O[C@H](c2cc(C(F)(F)F)cc(C(F)(F)F)c2)[C@@H]1C` [anacetrapib] (10 µM) here?
Answer: Its morphology score is 0.116.

Question: With `N=C1NC(=O)/C(=C/c2ccc(O)cc2)S1` [mirin] (10 µM) as the compound, how does the morphology score read?
Answer: Its morphology score is -0.0277.

Question: Which morphology score does the source give for `CC(c1cc2ccccc2s1)N(O)C(N)=O` (stereo not given) [zileuton] (10 µM) here?
Answer: Its morphology score is 0.0704.

Question: How did the morphology score turn out when `COc1cc(OC)c(C(=O)CCCN2CCCC2)c(OC)c1` [buflomedil] (10 µM) was run?
Answer: Its morphology score is 0.0545.

Question: For `CCN[C@H]1C[C@H](C)S(=O)(=O)c2sc(S(N)(=O)=O)cc21` [dorzolamide] (10 µM), which morphology score is on record?
Answer: Its morphology score is 0.0923.

Question: With `N=C(N)NC(=O)c1nc(Cl)c(N)nc1N` [amiloride] (10 µM) as the compound, how does the morphology score read?
Answer: The morphology score was 0.1.

Question: How did the morphology score turn out when `N=C(C[C@@H](O)COc1ccccc1-c1ccccc1)N1CCCCC1` (10 µM) was run?
Answer: Its morphology score is 0.0845.

Question: With `CC(=O)O[C@H]1CC[C@@]2(C)C(=CC[C@@H]3[C@@H]2CC[C@]2(C)C(c4cccnc4)=CC[C@@H]32)C1` [abiraterone-acetate] (10 µM) as the compound, how does the morphology score read?
Answer: Its morphology score is -0.0503.

Question: With `COc1cc2c(Oc3ccc4[nH]c(C)cc4c3F)ccnc2cc1OCC1(N)CC1` [anlotinib] (10 µM) as the compound, how does the morphology score read?
Answer: Its morphology score is -0.207.
